# Source: PubChem BioAssay (NCI)
# Compounds without any hit were thinned out: in the full panel of roughly 83,000, 20% have a hit.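 Results are percent growth after 48 hours of single-concentration exposure. 100 means growth as in untreated cells, lower positive values show inhibition; negative values down to -100 show cell death.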 A number with no mark means an inactive call. Activity calls are given as the source filed them. How the source made its calls: active means growth percent below 10; inactive means the rest.
# Assays:
# Assay in all cases: NCI-60 one-dose screen, 48 h (100 = growth as untreated, 0 = no growth, -100 = all killed)
# Settings in all cases: 10 µM unless noted
# [1] = tested on: SK-MEL-2 melanoma
# [2] = tested on: EKVX NSCLC
# [3] = tested on: SN12C renal
# [4] = tested on: UO-31 renal
# [5] = tested on: TK-10 renal
# [6] = tested on: ACHN renal
# [7] = tested on: CAKI-1 renal
# [8] = tested on: A498 renal
# [9] = tested on: MOLT-4 leukemia
# [10] = tested on: SR leukemia
# [11] = tested on: RPMI-8226 leukemia
# [12] = tested on: OVCAR-8 ovarian
# [13] = tested on: OVCAR-4 ovarian
# [14] = tested on: SK-OV-3 ovarian
# [15] = tested on: IGROV1 ovarian
# [16] = tested on: OVCAR-3 ovarian
# [17] = tested on: HS 578T breast
# [18] = tested on: NCI/ADR-RES ovarian
# [19] = tested on: OVCAR-5 ovarian
SMILES,growth [1],growth [2] [%],growth [3],growth [4],growth [5],growth [6],growth [7],growth [8],growth [9],growth [10],growth [11],growth [12],growth [13],growth [14] [%],growth [15],growth [16],growth [17],growth [18],growth [19]
CC/C=C\CCC/C=C1/C(=O)C=C[C@@H]1C/C=C\CCCC(=O)O,89.4%,103,48.4%,70.8%,114%,42.9%,60.1%,103%,6.84% (active),8.78% (active),6.36% (active),9.28% (active),92.5%,124,104%,43.6%,45.7%,19%,–
O=C1CCc2c(sc3[nH]c(=S)n(-c4ccc(OC(F)(F)F)cc4)c(=O)c23)C1,58.5%,56.7,31.4%,44.4%,104%,80.3%,83.6%,107%,47.3%,35.8%,-21.7% (active),53.6%,17.1%,104,55.6%,13.2%,37.1%,12.5%,55.7%
O=c1c2c3c(sc2nc(N/N=C/c2ccc(Br)cc2)n1Cc1ccccc1)CCCC3,102%,74.1,78.3%,62.3%,85.5%,87.1%,62%,78.4%,40.8%,33.5%,52%,45.9%,84.2%,81.7,–,76.8%,64.8%,80%,78.3%
N=C1C(c2nc(-c3ccc(Br)cc3)cs2)=C(O)CN1Cc1cccnc1,111%,71.7,69.7%,-6.45% (active),60.1%,61.5%,57.1%,86.8%,68.5%,55.1%,70.2%,16.3%,37.2%,40.4,–,101%,23%,70.1%,77.1%
CCOC(=O)/C=C/c1cc2cc(-c3csc4ccccc34)ccc2[nH]1,101%,72.7,91.8%,36.2%,121%,90.8%,69.4%,89.8%,12.2%,0.282% (active),47.4%,19.6%,92.3%,132,–,77.1%,67.2%,30.8%,101%
Cc1ccc(CCC(=O)Nc2ncc(Cc3cc(Cl)ccc3Cl)s2)o1,65%,41,23.4%,32%,57%,28.8%,26.2%,6.53% (active),14%,16.2%,19.9%,–,43.3%,33.1,17%,-0.778% (active),9.73% (active),-4.35% (active),23.2%
Cn1c(-c2c(N)n(Cc3cccnc3)c3nc(C#N)c(C#N)nc23)nc2ccccc21,107%,87.1,106%,31.5%,55.5%,85.8%,92.1%,98.9%,74.1%,40.1%,94.5%,80.5%,102%,116,–,99.5%,106%,95.5%,78%
c1cc2ccc3cc2cc1CNCCOCCNCc1ccc2ccc(cc2c1)CNCCOCCNC3,-63.5% (active),21.4,-19.9% (active),73.7%,8.5% (active),70%,15.4%,31.7%,4.08% (active),10.1%,0.51% (active),-3.14% (active),-40.4% (active),–,-4.09% (active),-40% (active),-17.6% (active),105%,-16.8% (active)
CC1SC(c2ccc(OCc3ccccc3)cc2)N(NC(=O)C(O)(c2ccccc2)c2ccccc2)C1=O (stereo unspecified),74.4%,47,85.6%,54.6%,58.6%,55.3%,44.3%,55.8%,28.7%,35.9%,-7.26% (active),77.8%,54.7%,73.3,–,31%,74.6%,63.5%,80.5%
O=C1C=C[C@]2(C[C@@H](c3cccc(C(F)(F)F)c3)O[C@@H](c3cccc(C(F)(F)F)c3)O2)O1,-26.7% (active),80.9,0.629% (active),-77.3% (active),-85.5% (active),-49.4% (active),32.8%,31%,3.17% (active),9.17% (active),-2.8% (active),38.5%,–,84.9,22.3%,-33.1% (active),-4.02% (active),51.3%,86.2%
O=C(c1ccccc1)N1N=C(c2ccccc2)CC1c1nnc2n(Cc3ccccc3)c(=O)c3c4c(sc3n12)CCCC4 (stereo unspecified),77.6%,102,120%,84.4%,111%,99.8%,99.3%,114%,88.8%,-16.1% (active),91.6%,106%,108%,106,–,112%,109%,118%,133%
CN1CCN(CC(=O)Nc2nc(-c3cccc(NS(=O)(=O)c4cccc5c(N(C)C)cccc45)c3)cs2)CC1,94.3%,66.4,69.7%,58.3%,100%,82.3%,67.9%,96.8%,46.2%,11.5%,24.2%,–,61.2%,93.1,86.6%,74.4%,75%,87.3%,86.6%
C=CCOC1=CC(=O)c2ccccc2C1=O,60.5%,116,82.9%,74.2%,113%,83%,101%,74.6%,65.8%,9.62% (active),92.7%,57.2%,–,109,85.5%,-13.4% (active),81.7%,60.1%,110%
CN(C)c1ccc(/C=C/C(=O)c2cccc(Nc3nc(Nc4ccccc4)nc(Nc4ccccc4)n3)c2)cc1,62.1%,77.8,91.6%,73.5%,90.9%,90.6%,91.6%,76.8%,80.6%,77.4%,53.4%,–,30.7%,93.2,69%,102%,78.9%,76.4%,93.9%
COc1ccc(-c2csc(C3=C(O)CN(C(C)C)C3=N)n2)cc1OC,133%,94.3,97.4%,3.91% (active),94.4%,103%,82.1%,89.6%,87.2%,57%,56.3%,91%,117%,124,–,117%,110%,98.5%,96.6%
COc1ccc(/C=c2\nc3n(-c4ccccc4)c4nc5c6c(sc5c(=N)n4n-3c2=O)CCCC6)cc1,99.4%,67,86.4%,49.5%,124%,75.1%,72.9%,58.9%,56.3%,61.5%,80.1%,89.3%,–,–,61.4%,88.2%,85.6%,83.1%,104%
O=C(COc1ccc(/C=C2\Oc3ccccc3C2=O)cc1)Nc1nc2c(s1)CCCC2,84%,26.4,46%,-59.9% (active),79.7%,65.5%,-98.4% (active),110%,-64.3% (active),-90.7% (active),-86.3% (active),6.97% (active),75.6%,27.3,–,29.3%,69.2%,78.8%,61.7%
